# According to PubChem BioAssay (NCATS):
# Unmarked numbers belong to inactive results. Calls follow the shape of the dose curve; as a rule, active = well fitted cell-killing curve with a large enough effect; inconclusive = small, poorly fitted or top-dose-only effect; inactive = flat fitted curve, though single readings scatter.
# Assay: Cell Viability - LYMP1-002 - Assay at 24 hr (AID 993)
# Settings: LYMP1-002 lymphoblastoid cells viability; series mostly up to 92.2 µM; activity change, negative = cytotoxicity: at the top concentration
# Description: NIH Chemical Genomics Center [NCGC]
# NIH Molecular Libraries Screening Centers Network [MLSCN]
# National Institutes of Environmental Health Sciences [NIEHS]
# National Toxicology Program [NTP]
# We have developed a 1536-well cell-based assay for quantitative high throughput screening (qHTS) against a number of cell lines to determine in vitro cytotoxicity of small molecules. This particular assay uses a human lymphoblastoid cell line (LYMP1-002) purchased from Coriell Institute for Medical Research.
# NCGC Assay Protocol Summary:
# The CellTiter-Glo luminescent cell viability assay (Promega) is a homogeneous method to measure the number of viable cells in culture. The end point readout of this assay is based on quantitation of intracellular ATP, an indicator of metabolic activity, using the luciferase reaction. Luciferase catalyzes the oxidation of beetle Luciferin to oxyluciferin and light in the presence of ATP. The luminescent signal is proportional to amount of ATP present.
# Using the CellTiter-Glo luminescent cell viability assay, the amount of cellular ATP was measured in the lymphoblastoid cell line with complete culture medium following compound treatment for 24 hours. The assay was performed in opaque white Kalypsys 1536-well plates. In the screen, tetraoctylammonium bromide was used as positive control. Library compounds were measured for their ability to cause acute toxicity in the cell line, as reflected by a decrease in intracellular ATP levels, in a concentration-dependent manner. […] AC50 values were determined from concentration-response data modeled with the standard Hill equation.
# qHTS protocol for CellTiter Glo lymphoblastoid cellular assay
# [Step] [Parameter] [Value] [Description]
# 1. Reagent; 5 uL; 2500 lymphoblastoid cells/well
# 2. Time; 5 hr; 37 C incubation
# 4. Controls; 23 nL; Tetraoctylammonium bromide 6.4pM to 92 uM
# 5. Time; 24 hr; 37 C incubation
# 6. Reagent; 5 uL; CellTiter Glo reagent
# 7. Time; 30 min; Room Temperature
# 8. Detection; Luminescence; Viewlux plate reader
# Keywords: cell viability, cytotoxicity, lymphoblastoid cell line, luminescence, NTPHTS, NTPHTS_NCGC, NIEHS, DSSTox, MLSMR, MLSCN, NIH Roadmap, qHTS, NCGC
# % is scaled to controls: 0 for no effect and ±100 for the full control effect.
row,SMILES,"activity change, negative = cytotoxicity"
1,CCCCC(CC)COC(=O)CCCCC(=O)OCC(CC)CCCC (stereo not given),1.27%
2,C=CCCC,-2.27%
3,NC(=O)c1ccccc1[N+](=O)[O-],4.09%
4,COc1ccc(N)c(OC)c1,-6.78%
5,CCCCCCO,2.66%
6,O=C(O)c1ccc(Cl)c(Cl)c1,-2.78%
7,NC(=S)NNC(N)=S,0.687%
8,CC(C)C(C)C,-6.2%
9,C=C(C)C(=O)OCC(C)O (stereo not given),-4.24%
10,N#CC1(O)CCCCC1,0.78%
11,COC(=O)CCCC(=O)OC,-5.74%
12,Cc1c(N)cccc1[N+](=O)[O-],1.57%
13,NC(N)=S,-1.12%
14,O=C(O)c1ccc(Cl)cc1Cl,-3.47%
15,CC(=C/C=C/C(C)=C/C=C/C=C(C)/C=C/C=C(C)/C=C/C(=O)O)/C=C/C(=O)O,-1.16%
16,ClCCl,5.67%
17,C[C@@H]1CC2(OC[C@]3(C)O[C@H]23)O[C@H]2C[C@@]3(C)[C@@H]4CC[C@H]5C(C)(C)C(O[C@@H]6OC[C@@H](O)[C@H](O)[C@H]6O)CC[C@@]56C[C@@]46CC[C@]3(C)[C@@H]12 (stereo not given in full),-4.01%
18,Cc1cccc(C)c1,3.53%
19,CCCOCC(C)OCC(C)O (stereo not given),-0.393%
20,CC(=O)Nc1ccc(N)cc1,7.42%

row,SMILES,"activity change, negative = cytotoxicity"
1,CC(=O)OCCC(C)C,5.36%
2,Nc1cc(S(=O)(=O)O)ccc1O,1.15%
3,O=C(O)c1ccc(C(=O)O)cc1,5.46%
4,CCCCCCCCCCCCC1CO1 (stereo not given),-6.26%
5,CCCCCO,-0.751%
6,Cc1cc([N+](=O)[O-])ccc1N,0.326%
7,FC(F)(F)c1cccc(Cl)c1,1.83%
8,Cc1cccc(C)c1[N+](=O)[O-],2.72%
9,O=[N+]([O-])c1ccc(Cl)cc1Cl,-1.76%
10,Cc1cccc2cccnc12,-5.14%
11,CC1CCC2CC1C2(C)C (stereo not given),3.87%
12,Nc1ccccc1[N+](=O)[O-],-0.855%
13,Cc1cccc(Br)c1,-8.74%
14,Clc1ccccn1,-1.33%
15,O=[N+]([O-])c1ccccc1CCO,-2.65%
16,O=[N+]([O-])c1cc(C(F)(F)F)ccc1Cl,-0.0578%
17,COC(=O)c1ccccc1,4.16%
18,O=C1C=CCCC1,-2.76%
19,Cc1cccc(C(=O)O)c1,-4.29%
20,C=CC(=O)OCCCC,-2.4%
